Only a selection was taken, and hits are over-represented in it overall.
Shiga toxin inh – blocks Shiga toxin action in Vero cells; Vero cells, Shiga toxin protein synthesis inhibition reporter; inhibition, % at 38.7 µM; 9.2% of 290,000 active; in the data active = inhibition mostly above about 28%, no sharp cut-off; inactive = mostly below about 43%; note: 0% is about no effect
Giardia FBPA inh – Giardia lamblia aldolase inhibition; A8B2U2; purified Giardia FBPA; Potency, µM (highest dose often 59.6 µM), inactives show at the top dose activity, negative = inhibition, actives largely listed as inhibitors; 0.71% of 290,000 active; AID 2451; note: potency is the fitted concentration of half-maximal effect; % is set by controls: 0 for no effect and ±100 for the full control effect; nearly all actives have a fitted effect of over 55% in size
Target sequence (A8B2U2 whole entry, looked up): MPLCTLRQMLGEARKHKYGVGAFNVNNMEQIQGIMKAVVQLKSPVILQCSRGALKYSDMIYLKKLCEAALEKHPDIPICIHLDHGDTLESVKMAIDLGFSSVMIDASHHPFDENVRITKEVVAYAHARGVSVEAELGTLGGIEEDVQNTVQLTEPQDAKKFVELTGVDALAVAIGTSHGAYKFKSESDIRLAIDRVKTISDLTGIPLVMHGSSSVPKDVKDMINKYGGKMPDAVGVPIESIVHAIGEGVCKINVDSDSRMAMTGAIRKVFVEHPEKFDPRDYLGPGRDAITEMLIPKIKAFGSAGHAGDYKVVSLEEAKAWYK
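40 nM FBPA preincubated 10 min at RT with compound (up to 57.5 uM final), then substrate plus GAPDH/TPI/NAD/arsenate coupling and diaphorase/resazurin added. Fluorescence read after 20 min at RT, 525/598 nm.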
CHX counter – counter-screen hit for Shiga toxin inhibitors, cycloheximide; cell reporter, cycloheximide protein synthesis inhibition counterscreen; max response, %; 12% of 300,000 active; AID 2314; in the data active = max response mostly above about 13%, no sharp cut-off; inactive = mostly below about 14%; note: read at 38.3 µM for the half of the compounds with a filed dose; 0% is about no effect
Tb PYK inh – blocks Trypanosoma brucei pyruvate kinase | TbPYK enzyme, Kinase-Glo Plus ATP luminescence, 45 min | Potency, µM (highest dose often 76.8 µM), for inactives: top-dose activity, negative = inhibition, most hits filed as inhibitors | 0.12% of 410,000 active | AID 624173; note: potency is the fitted concentration of half-maximal effect; % is set by controls: 0 for no effect and ±100 for the full control effect; nearly all actives have a fitted effect of over 50% in size
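TbPYK + substrate in 50 mM TEA pH 7.2, 100 mM KCl, 10 mM MgCl2, 0.05% BSA, 0.01% Tween-20; cpd pinned; ADP 130 uM final; 45 min RT; Kinase-Glo Plus 10 min; luminescence endpoint.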
RE007 growth inh – less growth of the S. pombe RE007 Vpr strain | 0.21% of 360,000 active | Potency, µM (titrated, usually from 92.2 µM), without a hit: top-dose activity change, negative = less growth, actives largely listed as inhibitors | AID 651644 | S. pombe RE007 Vpr strain, BacTiter-Glo ATP luminescence, 24 h; active = well fitted falling curve with a large enough effect; inconclusive = small, poorly fitted or top-dose-only effect; inactive = no such curve, though single readings can be large or run the other way; note: potency is the fitted concentration of half-maximal effect; % is set by controls: 0 for no effect and ±100 for the full control effect; nearly all actives have a fitted effect of over 50% in size
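Fission yeast strain RE007, carrying one chromosomally integrated HIV-1 vpr copy, was seeded at OD 0.01 in PMG+AL medium with 23 nL pinned compound. After 24 h at 30 °C and 99% humidity, viability was read by BacTiter-Glo luminescence.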
LmPK inh – inhibitors of Leishmania mexicana pyruvate kinase; AID 1721; 0.37% of 290,000 active; Potency, µM (doses to about 57.5 µM), without a hit: at the top dose activity change, negative = inhibition, hits mostly inhibitors; Q27686; purified LmPK, Kinase-Glo ATP luminescence, 1 h; note: potency is the fitted concentration of half-maximal effect; % is set by controls: 0 for no effect and ±100 for the full control effect
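Purified LmPK (0.1 nM) converted ADP (0.1 mM) to ATP with PEP (0.5 mM) in imidazole buffer pH 7.2 with KCl and MgCl2, 1 h at room temperature. ATP was read by Kinase-Glo luminescence; data normalized to uninhibited and no-enzyme controls.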
* marks the source's active call; other numbers are inactive results; ? = inconclusive; nt = not tested or not shown; + = active, no number; [ ] = dose if it differs, or a comment. Unless noted, calls come from the whole dose curve; as a rule, active = well fitted curve in the direction sought with a large enough effect; inconclusive = small, poorly fitted or top-dose-only effect, or another doubt; inactive = no such curve, though single readings can be large; an effect the other way counts as inactive or inconclusive.

SMILES	Shiga toxin inh	Giardia FBPA inh	CHX counter	Tb PYK inh	RE007 growth inh	LmPK inh
CC(=O)c1cc(-c2ccc(F)cc2)n(CCC(=O)Nc2nc3ccc(C)cc3s2)c1C	nt	nt	nt	0.4%[15.4 µM]	nt	nt
Oc1cc2c(cc1O)[C@H]1c3ccc(O)c(O)c3OC[C@@]1(O)C2	nt	?	nt	5.62µM*	-26.7%	nt
CC(C)Cn1c(N)c(C(=O)CSc2nncs2)c(=O)n(C)c1=O	nt	nt	nt	-7.7%	13.9%	nt
CC(Oc1ccccc1)C(=O)Nc1nc(-c2ccncc2)cs1 (configuration not stated)	nt	nt	nt	-2.5%	-2.9%	nt
CN(C)c1ccc(NC(=O)Nc2nc(C(N)C3CCCCC3)cs2)cc1 (configuration not stated)	nt	nt	nt	-13.3%	-9.3%	nt
Nc1[nH]c(C(=O)c2ccccc2)c(-c2ccccc2Br)c1C(=O)NCCc1ccc(Cl)cc1Cl	nt	nt	nt	3.6%	-2.0%	nt
COCCn1c(C)cc(C(=O)COC(=O)/C=C/c2ccc(OC)cc2OC)c1C	nt	nt	nt	0.1%	-8.6%	nt
CC(=O)NC1=NN(C(C)=O)C(C)(c2ccco2)S1 (configuration not stated)	58.9*	1.4%	43.3*	1.1%	2.9%	-1.3%
CC(Oc1ccc(Cl)cc1Cl)c1nc(-c2ccc(NC(=O)c3ccccn3)cc2)no1 (configuration not stated)	71.4*	-0.5%	27.7*	3.2%	-10.1%	-19.7%
O=[N+]([O-])c1ccc2nc(NS(=O)(=O)c3ccccc3[N+](=O)[O-])sc2c1	3.0	24.0%	8.3	7.1%	-3.3%	8.6%
CCn1cc(C(=O)Nc2ccc3c(c2)OCCO3)c2cc(OC)c(OC)cc2c1=O	28.9	-20.1%	11.6*	-6.9%	6.6%	11.7%
Cc1cc(O)ccc1N/C=C1\CCCC1=O	41.9*	8.89µM*	13.4*	-12.0%	0.9%	2.9%
Nc1nonc1C(=O)N/N=C/c1ccc(-c2ccc(Cl)c(C(=O)O)c2)o1	48.4*	?	14.2*	5.1%	-2.6%	-0.3%
O/N=C/c1cc(Br)ccc1OCc1cccc(F)c1	92.7	-0.2%	26.1*	-2.3%	?	1.4%
C/C(=N\NC(=O)CSc1nc2ccccc2s1)c1ccco1	48.0*	-1.6%	17.1*	-9.7%	1.4%	0.7%
CCOc1ccc(NC(=O)CN2CCN(C3CCCCC3)C(=O)C2=O)cc1	nt	nt	nt	-8.0%	nt	nt
O=c1c(Br)c(Br)cnn1-c1ccccc1	-32.1	-2.6%	-8.7	5.3%	?	2.8%
COC(=O)c1ccccc1SC1CC(=O)N(c2ccccc2)C1=O (configuration not stated)	57.1*	1.5%	28.5*	-0.3%	-8.4%	-1.6%
O=c1cc(COc2ccccc2Cl)nc2scc(-c3ccccc3)n12	nt	nt	nt	0.1%	nt	nt
COc1ccccc1-c1cc(C(=O)N2CCCc3ccccc32)no1	71.9*	3.7%	60.1*	0.7%	-16.0%	3.0%
Nc1ccc(C(=O)OCc2nc3ccccc3s2)cc1	87.1*	1.9%	56.2*	2.5%	-2.2%	6.5%
COc1ccc(/C=C/C2=CCN(C)CC2)cc1	63.3*	-16.6%	46.3*	2.8%	4.4%	0.3%
Nc1ccc2nc(C3CCCCC3)[nH]c2c1	94.5	?	13.3*	-4.3%	1.7%	-0.9%
Cc1ccc(Nc2nc(N)nc(CSC(=S)N3CCOCC3)n2)c(C)c1	71.7*	-1.5%	33.5*	-6.3%	12.5%	1.1%
CC1(C)CC(=O)C2=C(C1)OC(N)=C(C#N)C2c1cn(-c2ccccc2)nc1-c1ccccc1 (configuration not stated)	-2.9	-4.4%	18.0*	7.6%	5.9%	-0.3%
SMILES	Shiga toxin inh	Giardia FBPA inh	CHX counter	Tb PYK inh	RE007 growth inh	LmPK inh
CC(=O)c1ccc(-c2c(C)cc3oc(=O)cc(-c4ccccc4)c3c2C)cc1	+	5.2%[89.2 µM]	29.5*	0.0%	-12.5%	nt
O=C(CSCc1nc2ccccc2[nH]1)Nc1ccccc1	16.4	0.8%	-4.4	-2.4%	-11.0%	-1.2%
COCc1nc2oc3ccccc3c(=O)c2cc1C(=O)OC	45.7*	-1.9%	12.0*	1.1%	13.5%	-21.8%
CC1CC=CC2C1C(=O)N(Cc1ccccc1)C2c1ccc(-c2cc3ccccc3s2)cc1F (configuration not stated)	96.4*	-0.4%	48.8*	nt	nt	nt
COc1cccc(-c2nc(-c3ccc(NC(=O)c4ccncc4)cc3)no2)c1	51.3	4.3%	-1.4	nt	13.8%[3.69 µM]	-5.0%
CCOc1ccc(-n2c(/C=C/c3cccc(F)c3)nc3cc(OC)c(OC)cc3c2=O)cc1	nt	nt	nt	0.3%	nt	nt
Cc1c2cnn(CC(=O)N3CCN(c4ccccc4)CC3)c(=O)c2c(C)n1Cc1ccccc1Cl	nt	nt	nt	-8.7%	nt	nt
Cc1nc(SCc2ccc([N+](=O)[O-])cc2)n[nH]1	nt	-20.0%	5.9*	-3.9%	12.2%	12.2%
NNC(=O)c1cc2c(s1)CCCCCC2	-3.5	-8.9%	-2.2	4.5%	32.8%	3.6%
O=C(c1cc(Cl)cc(Cl)c1)N1CCC2CC1c1cc(N3CCCCC3)ccc12 (configuration not stated)	nt	nt	nt	-2.9%	8.9%	nt
Cc1cc(C(=O)COC(=O)c2ccc(O)cc2)c(C)n1Cc1ccco1	66.0*	4.5%	66.9*	-4.2%	6.1%	-1.4%
Cc1ccc(S(=O)(=O)NN=Cc2ccc(N3CCOCC3)cc2)cc1[N+](=O)[O-]	nt	nt	nt	-8.7%	5.7%	nt
Fc1ccc(CSc2nc3ccccc3[nH]2)c2ccccc12	18.3	-2.5%	11.4	2.5%	12.6µM*	-0.3%
COc1ccc(NC(=S)NC2CCCCC2)c(OC)c1	-2.0	-3.2%	-0.5	1.7%	7.2%	0.5%
O=C(Cc1ccccc1)Nc1ccc(NC(=O)C2CCCCC2)nc1	3.7	-2.0%	-3.2	2.7%	0.5%	5.4%
CCOC(=O)C1=C(CSc2nc(CC)c(C)cc2C#N)OC(N)=C(C#N)C1c1ccccc1 (configuration not stated)	-10.6	-14.0%	1.2	?	-1.1%	-8.0%
O=C(COC(=O)c1cccnc1Cl)c1ccc(F)cc1	96.6*	5.3%	22.0*	-4.6%	-18.2%	?
O=C(CSc1nnc(-c2ccccc2Cl)o1)Nc1ccccn1	73.2*	4.6%	48.1*	4.3%	6.0%	2.9%
COC(=O)CC(=O)CSc1nc2c(cc1C#N)CCCCC2	105.0*	-0.1%	46.3*	-11.4%	-6.2%	-18.7%
O.O=C([O-])CC([S-])C(=O)[O-].[Au+].[Na+].[Na+] (configuration not stated)	nt	nt	nt	-8.2%	nt	nt
CC(=O)c1ccc(-c2ccc(C(=O)NC3CCCCCC3)o2)cc1	41.3*	-19.6%	27.5*	7.2%	21.9%	2.0%
Cc1nnc(SCC(N)=O)n1CCc1ccccc1	14.1	-8.6%	-1.8	-9.3%	-2.7%	0.4%
